# Compound activity as filed in PubChem BioAssay.
# The sample as a whole holds a higher share of hits than the screen did.
# mHTT CaM bind – mHTT-calmodulin interaction abrogation; P42858; AlphaScreen His-mHTT/GST-CaM binding, luminescence; inhibition, % at 15 µM; 3.6% of 190,000 active;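 note: 0% = both proteins with DMSO and 100% = one protein alone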
# Target sequence (P42858 whole entry, looked up, stated change not applied): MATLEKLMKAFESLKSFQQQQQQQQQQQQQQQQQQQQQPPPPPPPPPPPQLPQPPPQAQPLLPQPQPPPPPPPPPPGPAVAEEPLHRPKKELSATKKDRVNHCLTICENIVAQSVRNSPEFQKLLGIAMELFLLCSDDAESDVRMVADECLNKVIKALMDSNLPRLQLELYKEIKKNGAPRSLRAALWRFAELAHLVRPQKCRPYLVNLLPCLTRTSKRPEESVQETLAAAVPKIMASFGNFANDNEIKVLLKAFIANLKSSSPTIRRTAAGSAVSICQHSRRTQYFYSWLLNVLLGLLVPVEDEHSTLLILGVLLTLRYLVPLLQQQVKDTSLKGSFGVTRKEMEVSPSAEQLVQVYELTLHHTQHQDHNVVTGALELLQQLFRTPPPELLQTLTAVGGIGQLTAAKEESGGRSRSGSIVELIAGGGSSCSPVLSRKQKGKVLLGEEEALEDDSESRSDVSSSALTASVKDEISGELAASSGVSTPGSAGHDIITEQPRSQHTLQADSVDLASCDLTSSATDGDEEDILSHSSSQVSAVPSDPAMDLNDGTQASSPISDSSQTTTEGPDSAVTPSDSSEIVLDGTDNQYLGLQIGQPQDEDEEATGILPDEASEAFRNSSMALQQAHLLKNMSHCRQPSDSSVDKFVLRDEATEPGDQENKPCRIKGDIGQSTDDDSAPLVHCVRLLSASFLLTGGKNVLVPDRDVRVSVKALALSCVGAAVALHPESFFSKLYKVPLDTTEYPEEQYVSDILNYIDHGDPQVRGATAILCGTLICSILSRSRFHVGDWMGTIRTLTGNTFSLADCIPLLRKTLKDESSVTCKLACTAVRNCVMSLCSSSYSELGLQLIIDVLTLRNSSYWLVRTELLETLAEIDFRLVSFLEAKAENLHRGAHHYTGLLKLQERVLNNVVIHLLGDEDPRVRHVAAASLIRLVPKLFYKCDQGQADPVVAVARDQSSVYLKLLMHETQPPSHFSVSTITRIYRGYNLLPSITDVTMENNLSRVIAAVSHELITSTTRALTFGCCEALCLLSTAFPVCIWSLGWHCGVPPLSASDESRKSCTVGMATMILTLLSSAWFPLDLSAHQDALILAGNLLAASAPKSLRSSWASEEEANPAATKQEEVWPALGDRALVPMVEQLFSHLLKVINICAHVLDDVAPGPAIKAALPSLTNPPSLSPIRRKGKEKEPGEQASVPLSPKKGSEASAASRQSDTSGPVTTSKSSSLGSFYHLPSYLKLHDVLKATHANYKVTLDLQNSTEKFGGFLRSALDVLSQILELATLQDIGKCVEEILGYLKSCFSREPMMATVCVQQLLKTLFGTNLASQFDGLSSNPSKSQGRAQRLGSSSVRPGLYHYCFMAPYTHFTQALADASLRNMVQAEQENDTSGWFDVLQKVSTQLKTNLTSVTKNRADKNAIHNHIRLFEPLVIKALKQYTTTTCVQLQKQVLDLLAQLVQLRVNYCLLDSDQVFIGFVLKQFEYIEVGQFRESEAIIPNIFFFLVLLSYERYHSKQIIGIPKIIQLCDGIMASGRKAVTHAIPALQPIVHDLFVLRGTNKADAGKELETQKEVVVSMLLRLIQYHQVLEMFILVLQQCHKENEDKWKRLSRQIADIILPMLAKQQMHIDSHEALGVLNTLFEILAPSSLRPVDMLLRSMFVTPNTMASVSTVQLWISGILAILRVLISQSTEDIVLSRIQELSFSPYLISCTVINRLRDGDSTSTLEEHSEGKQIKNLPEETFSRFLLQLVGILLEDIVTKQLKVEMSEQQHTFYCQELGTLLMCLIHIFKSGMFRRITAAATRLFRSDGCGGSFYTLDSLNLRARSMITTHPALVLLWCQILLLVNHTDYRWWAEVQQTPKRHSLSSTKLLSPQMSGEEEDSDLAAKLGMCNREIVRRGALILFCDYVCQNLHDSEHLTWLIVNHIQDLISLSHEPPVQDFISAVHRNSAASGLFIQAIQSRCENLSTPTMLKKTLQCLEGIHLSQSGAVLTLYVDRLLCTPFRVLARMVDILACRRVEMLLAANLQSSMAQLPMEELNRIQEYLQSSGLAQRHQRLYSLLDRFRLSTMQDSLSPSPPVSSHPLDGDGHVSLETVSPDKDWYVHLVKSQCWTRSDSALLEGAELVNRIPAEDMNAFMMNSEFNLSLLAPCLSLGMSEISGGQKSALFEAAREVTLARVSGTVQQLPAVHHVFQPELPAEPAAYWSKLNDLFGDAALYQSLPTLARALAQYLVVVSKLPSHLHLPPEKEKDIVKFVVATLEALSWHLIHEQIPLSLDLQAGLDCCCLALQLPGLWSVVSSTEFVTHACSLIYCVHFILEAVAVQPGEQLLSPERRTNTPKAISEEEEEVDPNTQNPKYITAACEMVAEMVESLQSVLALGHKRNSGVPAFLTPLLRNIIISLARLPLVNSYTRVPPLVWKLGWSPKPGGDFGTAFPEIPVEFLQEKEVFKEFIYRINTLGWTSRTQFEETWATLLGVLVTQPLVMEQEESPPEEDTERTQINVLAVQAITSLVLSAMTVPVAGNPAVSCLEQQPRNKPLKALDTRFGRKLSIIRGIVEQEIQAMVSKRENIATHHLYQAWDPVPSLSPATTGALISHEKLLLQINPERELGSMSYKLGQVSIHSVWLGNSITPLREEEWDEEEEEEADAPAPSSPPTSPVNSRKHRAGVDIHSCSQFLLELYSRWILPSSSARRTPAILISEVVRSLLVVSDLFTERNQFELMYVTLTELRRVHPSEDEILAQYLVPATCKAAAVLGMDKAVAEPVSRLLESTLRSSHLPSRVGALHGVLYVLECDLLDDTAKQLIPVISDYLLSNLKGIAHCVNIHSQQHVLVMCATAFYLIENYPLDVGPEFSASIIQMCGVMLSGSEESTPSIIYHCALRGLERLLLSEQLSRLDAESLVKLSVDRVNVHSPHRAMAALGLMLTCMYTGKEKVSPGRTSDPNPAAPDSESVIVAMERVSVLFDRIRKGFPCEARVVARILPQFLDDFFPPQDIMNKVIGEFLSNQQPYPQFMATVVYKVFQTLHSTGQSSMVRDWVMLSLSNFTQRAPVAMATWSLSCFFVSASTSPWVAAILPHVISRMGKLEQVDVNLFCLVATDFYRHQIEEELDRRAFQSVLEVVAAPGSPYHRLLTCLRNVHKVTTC
# Pf apPOL block – Pf-apPOL DNA polymerase inhibition; inhibition, % at 10 µM; AID 1794808; 0.25% of 210,000 active; Recombinant Pf-apPOL, molecular beacon fluorescence, 1.5 h
# * marks the source's active call; other numbers are inactive results; i = inactive; x = no result shown; + = active, no number. Cut-off read from the data, not from the text of the source: active = inhibition above about 50%; inactive = the rest.
SMILES,mHTT CaM bind,Pf apPOL block
O=[N+]([O-])c1ccccc1/C=C/CN1CCN(c2cccc(Cl)c2)CC1,59.3*,-2.8
CCOc1cccc(C(=O)Nc2ccc3nn(-c4cccc(Cl)c4)nc3c2)c1,0.0,-2.6
COc1cccc(C2CC(c3cccc(C)c3)=NN2C(=O)CN2CCCC2)c1 (stereo unspecified),100.3*,6.0
O=C(Nc1nc2ccccc2s1)C1CC(=O)N(CCc2c[nH]c3ccc(Cl)cc23)C1 (stereo unspecified),100.3*,-2.2
COc1ccc(Nc2cc(-n3cccn3)ncn2)cc1,-2.6,-1.3
CC12CN3CC(C)(CN(C1)C3c1ccc(F)cc1)C2O (stereo unspecified),-2.9,-9.5
Cc1nc2cc(-c3ccc(Cl)cc3)[nH]n2c(=O)c1Cl,-6.3,3.3
CN(C)Cc1c(O)ccc2c1OC(=Cc1cccc(Cl)c1)C2=O,10.9,10.5
O=[N+]([O-])c1cccc(C=Nc2ccc(I)cc2)c1O,3.0,-3.6
CCC1(C)CC(CCNCc2ccc(N(C)C)cc2)(c2ccc(OC)cc2)CCO1 (stereo unspecified),86.0*,0.5
Cc1cccc(-c2cncc(C(=O)NC3CCCCC3)c2)c1,-12.4,-0.2
Clc1ccc(-c2cnc3n2CCC3)cc1Cl,89.0*,-4.9
Cc1ccccc1N1CC(C(=O)N2CCOCC2)CC1=O (stereo unspecified),-1.1,-4.4
COc1cc(C2CC(=O)Nc3n[nH]c(C)c32)ccc1OCc1cccc(Cl)c1 (stereo unspecified),55.5*,-0.3
Cc1cc(C)n2nc(SCC(=O)NCC3CCCO3)nc2n1 (stereo unspecified),8.0,-16.0
COCCn1cc2c3c(cccc31)CN(C(=O)Nc1cc(F)cc(F)c1)CC2,1.9,-0.5
Cc1ccnc(NC(c2ccc(N(C)C)cc2)c2ccc3cccnc3c2O)c1 (stereo unspecified),100.0*,-20.5
COc1ccc(Cl)cc1S(=O)(=O)N1CCc2c(nc3cc[nH]n3c2=O)C1,6.7,0.0
COc1ccc(NC(=O)C2Oc3ccccc3NC2=O)cc1 (stereo unspecified),-1.0,1.8
Nc1ccc(C(=O)Nc2ccc(-c3nc4ccc(NC(=O)c5ccc(N)cc5)cc4[nH]3)cc2)cc1,52.2*,-27.1
O=C(c1n[nH]c2c1CCCC2)N1CCCC2(C1)Nc1ccccc1NC2=NC1CCCC1 (stereo unspecified),92.1*,-2.4
N#CC1=C(N)OC2=C(C(=O)CCC2)C1c1cc([N+](=O)[O-])cs1 (stereo unspecified),1.0,-9.1
O=C1C(=O)N(c2ccccn2)C(c2ccc(F)cc2)C1=C(O)c1ccccc1 (stereo unspecified),-1.7,-10.1
O=C(NCC1CCN(c2cc(-c3ccccn3)[nH]n2)CC1)c1ccc2c(c1)OCO2,36.5,2.4
Cc1ccccc1NC1=C(N)C(=O)c2ccccc2C1=O,58.9*,-7.5
SMILES,mHTT CaM bind,Pf apPOL block
O=C(NC1CC1)C1CN(C(=O)c2cccs2)CC12CCCCC2 (stereo unspecified),-5.3,-0.8
Cc1ccccc1CC(=O)N1CCCC1COc1ccc(C(=O)NC(C)C)cc1 (stereo unspecified),6.7,-2.4
O=C1[C@H](Cc2ccccc2)NC/C=C\C[C@@H](c2ccc(Cl)cc2)N1Cc1ccccc1,92.9*,-3.4
COc1ccccc1-c1nnc(NC(=O)COc2ccccc2)o1,76.7*,0.2
NS(=O)(=O)c1ccc(NS(=O)(=O)c2ccc(NC(=S)Nc3ccccc3)cc2)cc1,10.9,x
Cc1ccc(-c2cc(-c3ccccc3)nc(NN)n2)cc1,39.4,-4.1
CN(CC(=O)Nc1ccccc1F)S(=O)(=O)c1ccc2[nH]c3c(c2c1)CCCC3,36.9,-2.8
O=C1OCCN1C(=O)[C@H]1[C@H](c2ccc(Cl)cc2)C(c2ccc(F)cc2)=NN1c1ccccc1,71.9*,1.7
CCOc1cccc(C2CC(c3ccc(Cl)cc3)=NC3(CCN(C)CC3)N2)c1O (stereo unspecified),29.6,6.0
O=S(=O)(c1ccc(F)cc1F)N1CCC(c2noc(-c3cccc(F)c3)n2)CC1,1.0,-3.8
O=C(NCC1CC1)C1CC(c2ccccc2)CN(C(=O)c2ccoc2)C1 (stereo unspecified),3.1,-2.9
COc1ccc(C(=O)NNC(=O)CSCc2cccc3ccccc23)cc1,x,-13.9
CCNC(=O)C1Cc2ccccc2N2CCN(c3cnccn3)CC12 (stereo unspecified),6.6,-1.1
COc1cc(-c2ccc(O)cc2)cc(=O)c2c(C)oc(C)c12,42.0,-0.2
COc1cccc(CNC(=O)c2cn3cc(C)ccc3n2)c1,-2.9,-2.9
O=[N+]([O-])c1ccc2c(c1)ncn2C1CCCCC1,0.0,x
CCOC(=O)NC(=S)c1ccc(OC)cc1,x,3.0
OCC(CO)(CO)NCC(O)Cn1c2ccc(Cl)cc2c2cc(Cl)ccc21 (stereo unspecified),67.9*,1.2
Cc1ccc(CNC(=O)C2CCN(c3nn4c(=O)c5c(nc4s3)CCCC5)CC2)cc1,89.1*,2.9
CN1CCC=C(C(=O)O)C1,x,-0.6
C#CCSc1ccccc1C(=O)O,-6.8,-3.5
Cc1cccc(C)c1NC(=O)CCCN1C(=O)c2cccnc2C1=O,7.0,-4.0
CCCOc1ccc(N2CCN(C(=O)C(CC)c3ccccc3)CC2)nn1 (stereo unspecified),4.1,-5.0
N#CC(=C(O)CCCN1C(=O)c2ccccc2C1=O)c1nc2ccccc2[nH]1,-0.6,-14.8
Cn1nc(C(=O)N2CC3CC(NC(=O)c4cccs4)C2C3)c2ccccc21 (stereo unspecified),2.2,-1.3
SMILES,mHTT CaM bind,Pf apPOL block
COc1ccc(-c2nnc(-c3cccc([N+](=O)[O-])c3)o2)cc1,-13.1,6.1
COc1ccc(C(=O)C[n+]2cnn(CC(=O)c3ccccc3)c2)cc1,3.0,-1.0
Cc1c(C(=O)N2CCC(c3nnc(C(C)C)o3)CC2)cnn1-c1ccccc1,-1.0,-0.1
Cc1nc(N=CN(C)C)c(Br)cc1Br,x,-7.0
CC(C)C(=O)Nc1ccc(NC(=O)c2sc3ccccc3c2Cl)cc1,-1.4,-2.4
Cc1ccc(NC(=O)CN2CCC3(CC2)N=C(c2ccccc2)C(=O)N3)c(C)c1,56.2*,-4.5
O=C(c1cccc(Cl)c1)N1CCN(c2ccccc2)CC1,0.0,-6.2
Cc1ccc(-c2csc(=Nc3cccc(Cl)c3)n2CCO)cc1,93.0*,-3.6
COCC(=O)N1CCc2c(c(C(=O)NCc3ccccc3)nn2C)C1,18.7,2.2
O=C1OC(c2ccc(Cl)cc2)=C/C1=C/c1ccc(-c2ccccc2C(=O)O)o1,56.0*,-1.3
Cc1ccccc1CN1C(=O)C(=O)c2ccccc21,33.0,-4.5
Cc1ccccc1-n1nc2c(c1NC(=O)c1ccco1)CSC2,38.0,-2.1
COc1cccc(NC(=O)N2CCN(c3ccc(Nc4cc(C)ccn4)nn3)CC2)c1,99.0*,-7.0
CCN1C(=O)Cc2cc(C(=O)N3CCN(c4ccccc4C)CC3)ccc21,68.0*,1.0
